Experimental data as given in PubChem BioAssay AID485317 (Broad Institute, 2010).
About 11,000 (3.8%) of roughly 290,000 compounds were called active. The sample holds actives, similar compounds and a random draw of the others, so the mix is not that of the screen. Unmarked numbers belong to inactive results.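 Rule for the calls: active = mean replicate inhibition above about 79%, with every replicate also reaching it (limit read from the data); inconclusive = only one of the two criteria met; inactive = mean below limit and not every replicate reaching it.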

The compounds below were run against FAD-linked sulfhydryl oxidase ALR (Homo sapiens) (UniProt P55789) (assay: inhibitors of human ALR sulfhydryl oxidase, primary screen, biochemical, H2O2 detection, HRP-luminol luminescence, single point (AID 485317)). Details: purified ALR, DTT oxidation, stronger effect = higher value, concentration not given here.
Sequence of FAD-linked sulfhydryl oxidase ALR (Homo sapiens) (P55789 whole entry, looked up): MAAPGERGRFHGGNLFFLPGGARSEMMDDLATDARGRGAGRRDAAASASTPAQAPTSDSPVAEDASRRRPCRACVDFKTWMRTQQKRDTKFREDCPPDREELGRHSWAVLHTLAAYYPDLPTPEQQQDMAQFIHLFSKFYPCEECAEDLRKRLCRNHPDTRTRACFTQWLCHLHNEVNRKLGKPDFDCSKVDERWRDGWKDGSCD

Row | SMILES | inhibition
1 | Clc1ccc(Nc2nc(-c3cccs3)cs2)nc1 | -1.13%
2 | CN(CC(=O)Nc1ccc(Cl)cc1)C(=O)c1ccc(COc2ccccc2)cc1 | -2.8%
3 | Cc1ccc(NC(=O)CSc2nn3c(=O)c(C)nnc3s2)cc1Cl | 98.9% (active)
4 | CSc1ncc(Cl)c(C(=O)Nc2cc(C)ccc2C)n1 | -2.22%
5 | O=c1cnnc(Nc2ccccc2)[nH]1 | 1.2%
6 | CCN(C[C@H]1N[C@@](CC)(C(=O)OC)[C@H]2C(=O)N(Cc3ccccc3)C(=O)[C@@H]12)S(=O)(=O)c1ccc(C(F)(F)F)cc1 | 17.3%
7 | Cc1cc(/C=N/n2cnnc2)c(C)n1-c1cccc(C(=O)O)c1 | 2.1%
8 | COc1ccc(C(=O)OC(C)C(=O)NC2CCCC2)cc1S(=O)(=O)N1CCOCC1 (centres undefined) | 0.414%
9 | C/C(=N\Nc1ncc(Cl)cc1Cl)c1cccs1 | 0.466%
10 | COc1ccc(CNC2CCCCC2)cc1 | -5.38%
11 | CC(C)CC(CC(C)C)=NNC(=O)c1ccc(CSc2nncn2C)cc1 | 98.2% (active)
12 | CCOC(=O)/C=C/c1ccc(C(F)(F)F)cc1S(=O)(=O)NC(C)(C)C | 20.8%
13 | COc1cccc2c(N/N=C/c3ccco3)cc(C)nc12 | 91.2% (active)
14 | O=C1C=C(c2ccnc3cc(Cl)ccc23)C[C@@H](c2ccc3c(c2)OCO3)C1 | -0.313%
15 | CCc1ccc(NC(=O)CSc2nnc(-c3cnccn3)n2Cc2ccco2)cc1 | 29.4%
16 | COc1ccc(NC(=O)N(C)C[C@H]2Oc3ccc(NC(=O)C4CC4)cc3C(=O)N([C@H](C)CO)C[C@@H]2C)cc1 | -0.429%
17 | O=C(C1=C(O)C(=O)N(c2ncccn2)C1c1cccs1)c1ccco1 (centres undefined) | 21.9%
18 | COc1ccc(C(=O)COC(=O)c2c(C)noc2C)cc1Cl | 1.08%
19 | CCOC(=O)C1CCN(C(=O)c2cccc(S(=O)(=O)N(CC)c3ccccc3)c2)CC1 | -13.6%
20 | CN(Cc1c(F)cccc1Cl)C(=O)CNC(=O)c1ccc2c(c1)OCO2 | 1.35%
21 | CCCCN(C(=O)C1CCC1)c1c(N)n(Cc2ccccc2)c(=O)[nH]c1=O | 7.79%
22 | CCOc1ccc(NC(=O)c2ccc(NC(=O)CN3C(=O)C(=O)N(CC(C)C)C3=O)cc2)cc1 | -8.04%
23 | COc1ccc2cc(C(=O)NCC3CCCO3)[nH]c2c1 (centres undefined) | -17.8%
24 | COC(C/C=C/C(=O)[C@@H](C)OCc1ccccc1)OC | 55.7%

Row | SMILES | inhibition
25 | COc1cc(/C=N/NC(=O)c2ccoc2C)ccc1OCCN1CCCCC1 | -5.33%
26 | O=C1CC[C@H](O)CCN1[C@H](CSc1ccc(Br)cc1)Cc1ccccc1 | 11.4%
27 | C[C@@H]1NC(=O)[C@@]2(C)[C@@H](c3ccccc3)[C@H]3COc4ccccc4[C@@H]3N2C1=O | 0.598%
28 | CCOC(=O)CSc1nc(C)cc2c1C(=O)OC2 | -5.37%
29 | CC(=O)Nc1cccc(-c2nc3ccccc3s2)c1C | -21%
30 | CC(CNC(=O)Cn1cnc2c(OCc3ccccc3)ncnc21)c1ccccc1 (centres undefined) | -1.23%
31 | CCCCOc1ccc(NC(=O)CSCC(=O)OCC)cc1 | 98.6% (active)
32 | O=C(CSc1ncnc2sccc12)NC1CCS(=O)(=O)C1 (centres undefined) | -0.589%
33 | Cc1csc(NC(=O)C2=COCCO2)n1 | 1.03%
34 | O=C(CSc1ccc(-c2ccco2)nn1)Nc1cccc(F)c1 | -14%
35 | CCOc1ccc2oc(C(=O)N(CC)CC(=O)Nc3ccc(NC(C)=O)cc3)c(C)c2c1 | -6.04%
36 | CC(C)C[C@@H](N)c1nnc(SCC(=O)c2ccc(Cl)cc2)o1 | 98.5% (active)
37 | CC(=O)C12CC(C)=C(C)CC1CC1C3CCC4=CC(=O)CCC4(C)C3CCC12C (centres undefined) | -1.17%
38 | COC(=O)c1cccc(C(=O)N2CCC(CCC(=O)NCc3ccc(F)cc3)CC2)c1 | -3.28%
39 | O=C(Nc1nc(-c2cccnc2)cs1)c1ccccc1F | 1.15%
40 | COc1cc(OC)cc(C(=O)NNC(=O)CNC(=O)c2ccc(Br)o2)c1 | 7.85%
41 | O=C(CCNC(=O)c1ccccc1)NN=Cc1ccc(Br)o1 | -2.22%
42 | CCN(CC)c1ccc(NC(=O)CN2CCN(c3ccccn3)CC2)cc1 | 99.3% (active)
43 | CCCCC/C=C/C1=CC(=O)C[C@H](c2ccc(Cl)cc2)C1 | 5.58%
44 | CCCc1nnc(SCC(=O)Nc2ccc(C(=O)OCC)cc2)o1 | 99.2% (active)
45 | CN(C(=O)CSc1cccc[n+]1[O-])C1CCCCC1 | -8.28%
46 | COc1cc(/C=C2\Oc3ccc(C#Cc4ccc(O)cc4)cc3C2=O)cc(OC)c1 | 4.14%
47 | Cc1ccc(S(=O)(=O)N2CCN(C(=O)CN3C(=O)NC(C)(c4ccc(Cl)cc4)C3=O)CC2)c(C)c1 (centres undefined) | -8.79%
48 | CN1C(=O)/C(=C/c2ccco2)SC1=Nc1cccc(C(=O)O)c1 | 1.79%

Row | SMILES | inhibition
49 | O=C(COC(=O)c1cccc(Cl)c1)Nc1ccc2[nH]c(=O)[nH]c2c1 | -0.957%
50 | CC(=O)NNc1cc(=O)c2c(=O)n(C)c(=O)n(C)c2[nH]1 | 90.2% (active)
51 | C=CC[C@H](CC(=O)NCCO)C(=O)N[C@@H](COC(=O)[C@@H](CC=C)Cc1ccc(F)cc1)Cc1c[nH]c2ccccc12 | 6.65%
52 | Cc1onc(-c2c(F)cccc2Cl)c1C(=O)OCC(=O)N1C(C)CCCC1C (centres undefined) | -4.37%
53 | Cc1cccc(N2CCN(C(=O)C3CCN(S(=O)(=O)c4cnc[nH]4)CC3)CC2)c1C | 0.188%
54 | CS(=O)(=O)Nc1ccccc1C(=O)OCC(=O)NC1CC1 | -5.36%
55 | Cc1nc2nc(C)c(CCC(=O)N3CCN(c4ccccc4)CC3)c(C)n2n1 | 92.8% (active)
56 | Cc1cc(C(=O)OC(C)C(=O)NC2CCCCC2C)c(C)o1 (centres undefined) | 2.82%
57 | C/C(=N\NC(=O)c1cccc(N2CCCC2=O)c1)c1ccc(N)cc1 | 99.1% (active)
58 | O=C(NNC(=O)c1ccc(Cl)nc1)c1ccc(Br)cc1 | -1.29%
59 | O=C(NCc1cccc(Cl)c1)C1CCC(=O)N(C2CC2)C1 (centres undefined) | -4.45%
60 | CCN(CC)c1ccc(/C=N/NC(=O)CNC(=O)c2cccnc2)cc1 | 98.6% (active)
61 | O=S(=O)(NCCCc1ccccc1)c1ccc(Br)cc1 | 2.4%
62 | CCN(CC)CCCNC(=O)CCc1ccccc1 | -4.98%
63 | C=Cn1c(C(=O)O)ccc1-c1ccc(OC)cc1 | 6.07%
64 | CCOc1ccc(-c2nc(C)sc2CC(=O)O)cc1 | -6.6%
65 | CCOC(=O)N1CCN(C(=S)Nc2ccc(C)cc2C)CC1 | -22.4%
66 | O=C(CCc1[nH]c2ccccc2c1Sc1ccccc1)N(CCO)CCO | 99% (active)
67 | COc1ccc(C2=NN(c3ccccc3)C(c3cccs3)C2)cc1 (centres undefined) | -4.89%
68 | COc1ccc(OC)c(S(=O)(=O)N2CCCC(C(=O)N3CCC(C(N)=O)CC3)C2)c1 (centres undefined) | -3%
69 | Cc1csc(NC(=O)CSc2nc(=O)n(CCCN(C)C)c3c2CCC3)n1 | -272%
70 | Cc1ccc(CNC(=O)c2cccc3c2C(=O)c2ccc(N4CCC(C)CC4)cc2S3(=O)=O)cc1 | 3.52%
71 | CC(C)(C)Nc1c(-c2cccs2)nc2ccccn12 | 98.7% (active)
72 | CC(C(=O)NC1CCS(=O)(=O)C1)N1C(=O)/C(=C/c2ccc(Cl)cc2)SC1=S (centres undefined) | 98.5% (active)

Row | SMILES | inhibition
73 | O=C(CC1SC(N2CCOCC2)=NC1=O)Nc1ccccc1F (centres undefined) | -2.71%
74 | CCN(CC(=O)Nc1c(F)cccc1F)C(=O)c1ccc(-c2ccccc2)cc1 | -12%
75 | CN1CCN(C(=O)c2ccc(-c3ccc(Br)cc3)o2)CC1 | 6.66%
76 | CN(C)c1ccc(-n2cccc2/C=C2/SC(=Nc3ccc(F)cc3)NC2=O)cc1 | -13.8%
77 | COc1ccc(C(=O)Oc2cc(/C=N/NS(=O)(=O)c3ccc(C)cc3)ccc2OC)cc1 | -2.65%
78 | CCN(CCCNC(=O)c1ccc2c(c1)NC(=O)CN2C)c1cccc(C)c1 | 94.3% (active)
79 | CCOc1cc(C(=S)N2CCOCC2)ccc1O | 2.75%
80 | CC(=O)N1CCOc2ccc(S(=O)(=O)N3CCN(c4cccc(C(F)(F)F)c4)CC3)cc21 | -1.95%
81 | CSCC[C@H](NC(=O)N1CCn2c1nc1ccccc12)C(=O)NC1CCCCC1 | 98.2% (active)
82 | O=C(c1cnccn1)N1CCN(S(=O)(=O)c2cccc(Cl)c2)CC1 | -2.25%
83 | Cc1ccc(S(=O)(=O)Nc2nc(C)cc(-n3nc(C)cc3C)n2)cc1 | 7.83%
84 | Cc1nc(C)c(-c2csc(NCCc3ccccc3)n2)s1 | 24%
85 | O=C(/C=C/c1ccccc1)c1ccoc1 | 13.2%
86 | CCc1nnc(NS(=O)(=O)c2ccc(NC(=O)c3cccc(OC(F)(F)C(F)F)c3)cc2)s1 | 88.3% (active)
87 | CCOc1ccc(N=Cc2c(O)n(-c3cccc(C)n3)c(=O)c3ccccc23)cc1 | -11.1%
88 | Cc1ccc(Cc2cnc(N)s2)o1 | 99.1% (active)
89 | CN1CCN(C2Cc3ccc(Cl)cc3Sc3ccc(F)cc32)CC1 (centres undefined) | 4.93%
90 | CC(=O)N/C(=C\c1ccccc1)C(=O)OC(C)C(=O)N(C)c1ccccc1 (centres undefined) | 0.887%
91 | CC1(C)CC(=O)C=C(c2ccc(Cl)c(C(F)(F)F)c2)C1 | 3.75%
92 | O=C(COC(=O)/C=C/c1nc2ccccc2s1)Nc1ccccc1Oc1ccccc1 | 28.6%
93 | COc1ccccc1N1CCN(/N=C/c2ccc(O)cc2O)CC1 | 1.54%
94 | Cc1ccc(S(=O)(=O)N2[C@@H](c3cccc4ccccc34)C(C(=O)O)=C[C@H]2C(C)(C)C)cc1 | 9.1%
